Source: PubChem (National Center for Advancing Translational Sciences (NCATS))
HTT aggregate: inhibitors of mutant huntingtin aggregate formation in PC12 cells; hit rate 1.1% among 220,000; AID 1688; PC12 HttQ103-GFP aggregates, Acumen cytometry, 40 h; Potency, µM (top dose mostly 46.1 µM), inactives show at the highest dose activity change, negative = inhibition, usual class: inhibitors; active = well fitted curve in the direction sought with a large enough effect; inconclusive = small, poorly fitted or top-dose-only effect, or another doubt; inactive = no such curve, though single readings can be large; an effect the other way counts as inactive or inconclusive; note: % is set by controls: 0 for no effect and ±100 for the full control effect; nearly all actives have a fitted effect of over 60% in size
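Using laser scanning cytometry, GFP-positive aggregates were counted after lysis of PC12 cells induced with 100 nM tebufenozide to express HTT exon 1 Q103–GFP. Compounds were tested in titration.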
HPGD block: HPGD (human) dehydrogenase inhibition. P15428. Potency, µM, for the others: at the top dose activity change, negative = inhibition, usual class: inhibitors. hit rate 4.3% among 150,000. purified HPGD, NADH fluorescence kinetic, PGE2 substrate; note: % is set by controls: 0 for no effect and ±100 for the full control effect
Target sequence (P15428 whole entry, looked up): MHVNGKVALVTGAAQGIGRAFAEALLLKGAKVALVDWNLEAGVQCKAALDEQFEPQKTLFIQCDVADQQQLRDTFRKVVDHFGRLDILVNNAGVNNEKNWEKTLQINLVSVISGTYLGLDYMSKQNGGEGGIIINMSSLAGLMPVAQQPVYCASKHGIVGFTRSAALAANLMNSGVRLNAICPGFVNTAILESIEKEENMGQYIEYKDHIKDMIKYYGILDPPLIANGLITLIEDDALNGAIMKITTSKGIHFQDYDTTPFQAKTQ
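20 nM HPGD preincubated 15 min at room temperature with compound in 50 mM Tris-HCl pH 8, 0.01% Tween 20. Started with 1 mM NAD+ and 30 uM prostaglandin E2; NADH fluorescence (360/450 nm) read 5 times over 30-s intervals, last minus first.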
ALDH1A1 block: blocks purified human ALDH1A1 activity | hit rate 7.3% among 220,000 | P00352 | Potency, µM (series often up to 75.3 µM), without a hit: at the top dose activity, negative = inhibition, most hits filed as inhibitors | AID 1030 | Purified ALDH1A1, NADH fluorescence, propionaldehyde substrate;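 note: plate controls were no enzyme wells and a reference inhibitor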
Target sequence (P00352 whole entry, looked up): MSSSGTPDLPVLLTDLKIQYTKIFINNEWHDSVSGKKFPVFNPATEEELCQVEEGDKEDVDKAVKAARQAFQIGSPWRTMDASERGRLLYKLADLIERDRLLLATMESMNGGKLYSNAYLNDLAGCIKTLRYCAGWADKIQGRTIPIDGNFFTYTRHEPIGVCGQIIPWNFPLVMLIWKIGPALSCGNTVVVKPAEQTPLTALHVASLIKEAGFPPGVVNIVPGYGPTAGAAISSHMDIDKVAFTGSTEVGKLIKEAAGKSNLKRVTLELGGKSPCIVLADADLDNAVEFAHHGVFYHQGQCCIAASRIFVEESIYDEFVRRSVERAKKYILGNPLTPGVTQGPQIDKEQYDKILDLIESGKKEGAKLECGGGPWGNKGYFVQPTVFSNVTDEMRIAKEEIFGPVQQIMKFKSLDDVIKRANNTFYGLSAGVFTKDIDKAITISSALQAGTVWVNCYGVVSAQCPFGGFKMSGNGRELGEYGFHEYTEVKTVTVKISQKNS
LMNA splice mod: changes lamin A minigene splicing in HeLa cells | HeLa LMNA splicing GFP/RFP minigene ratio, 48 h | Potency, µM (top dose mostly 46.1 µM), for inactives: at the highest dose ratio change, negative = inhibition, hits mostly inhibitors | hit rate 0.01% among 200,000; active = well fitted inhibition curve with a large enough effect in the signal ratio, with a control signal flat, not every such curve was filed as active; inconclusive = small, poorly fitted or top-dose-only effect, or effect the other way, or a change in a side signal; the % refers to the signal ratio; note: % is set by controls: 0 for no effect and ±100 for the full control effect
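S3 HeLa cells stably expressing lamin A-EGFP splicing minigene plus DsRed2, 600 cells/well, 48 h compound exposure at 37C. Laser-scanning cytometry; analysed as GFP (500-530 nm)/RFP (575-640 nm) total intensity ratio; 0.5% DMSO vehicle.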
HTT ATP protect: cytoprotection in Huntington HTT-Q103 PC12 cell model; PC12 HTT-Q103 induced, cytoprotection, ATP luminescence, 40 h; Potency, µM (doses to about 56.4 µM), without a hit: cytoprotection (ATP increase), most hits filed as activators; hit rate 0.14% among 230,000; active = well fitted curve in the direction sought with a large enough effect; inconclusive = small, poorly fitted or top-dose-only effect, or another doubt; inactive = no such curve, though single readings can be large; an effect the other way counts as inactive or inconclusive; note: % of control where 0% means no effect; nearly all actives have a fitted effect of over 45% in size
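Quantitative HTS on tebufenozide-induced (100 nM) PC12 cells expressing HTTQ103 exon 1–GFP; compounds tested as a concentration series; survival measured via cellular ATP.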
* hit, by the source's call; u = inconclusive; x = no result shown; [ ] = dose if it differs, or a comment. A selection: hits, their analogues and other compounds. The true share with any hit is near 8.8%. Unless noted, calls come from the whole dose curve; as a rule, active = well fitted inhibition curve with a large enough effect (not every such curve was filed as active); inconclusive = small, poorly fitted or top-dose-only effect, or another doubt; inactive = no such curve, though single readings can be large or run the other way. Potency is the fitted concentration of half-maximal effect.

SMILES | HTT aggregate | HPGD block | ALDH1A1 block | LMNA splice mod | HTT ATP protect
CC(Oc1ccc(Br)cc1)C(=O)NCc1cccnc1 (configuration not stated) | x | -3% | 6% | x | x
O=C(c1ccc(Cl)cc1)c1coc2ccc(O)cc12 | 0.63µM* | -12% | 9% | u | -40%
c1ccc(-c2noc(CSc3nnnn3-c3ccccc3)n2)cc1 | 12% | -5% | 11µM* | -5% | 8%
CCOc1cc(/C=C2\SC(=S)N(Nc3ccccc3)C2=O)ccc1O | -1% | -13% | 11µM* | 2% | -60%
C=CCn1c(N)c(C(=O)Nc2ccc(C)cc2)sc1=S | 2%[9.22 µM] | -4% | 10% | 15% | -29%
c1ccc(-c2nnc(CN3CCC4(CC3)OCCO4)o2)cc1 | 1% | -7% | -8% | 5% | -1%[10 µM]
FC(F)(F)c1ccc(-c2noc(-c3ccccc3)c2I)cc1 | x | -1% | 2% | x | -93%
CC(Oc1ccc(F)cc1)C(=O)/C=C\N(C)C (configuration not stated) | -2% | -26% | 8% | -10% | -14%[10 µM]
O=C1N=C(N2CCc3ccccc3C2)S/C1=C\c1cccc(O)c1 | -4% | 5µM* | 2.5µM* | -23% | 22%[10 µM]
Cc1cc(NC(=O)COC(=O)CCNS(=O)(=O)c2c(Cl)cccc2Cl)no1 | -7% | x | 4% | 13%[46 µM] | -23%
COc1ccc(NC(=O)N2CCCC3(CCN(C(=O)c4cccc(F)c4)CC3)C2)cc1 | x | -9% | u | x | -13%
On1c2c(c3c4nonc4ccc31)CCCC2 | -22% | 16µM* | 32µM* | -3% | 8%[10 µM]
COc1ccc(OC)c(-c2nc3c(C)n[nH]c(=O)c3[nH]2)c1 | 13µM* | -28% | -6% | u | -24%[10 µM]
Cc1ccc(-c2nc3cnccn3c2Nc2ccc3c(c2)OCO3)o1 | -3% | -29% | 14µM* | -9% | 1%[10 µM]
O=C(CSc1nnc2sc3ccccc3n12)c1ccco1 | -3% | 22µM* | 16µM* | 1% | -8%[10 µM]
Cc1cccc(N2C(=O)CS(=O)(=O)C23C(=O)N(Cc2c(F)cccc2Cl)c2ccccc23)c1 (configuration not stated) | x | x | x | 2%[46 µM] | x
O=C(CSc1nc(-c2ccccc2)cn1-c1ccccc1F)Nc1ccc(F)cc1 | x | x | x | -7%[46 µM] | x
CCOC(=O)CC(NC(=O)C1c2ccccc2Oc2ccccc21)c1ccccc1Cl (configuration not stated) | 2% | -9% | -18% | -3% | 3%[10 µM]
CC(C)OCCCNC(=O)c1ccc2c(=O)n(Cc3ccc4c(c3)OCO4)c(=S)[nH]c2c1 | 7% | x | 13% | x | -5%
CC(/C=C1\N=C(SCc2ccccc2)SC1=O)=C\c1ccccc1 | 25% | -19% | 22µM* | 1% | x
COc1ccc(-n2c(=O)c(C)nc3cnc(Oc4cccc(Cl)c4)nc32)cc1 | x | -4% | u | x | -1%
O=c1c2ccccc2nc2n1C(CSCc1ccc(Cl)cc1)CS2 (configuration not stated) | 11µM* | -12% | u | u | -2%[10 µM]
COc1ccccc1CNC(=O)c1cccs1 | 3% | 16µM* | 11% | 2% | -9%
CCOc1ccc(C2C(C#N)=C(N)Oc3cc(C)oc(=O)c32)cc1 (configuration not stated) | x | x | 8.9µM* | 0%[46 µM] | x
Cn1c(SCC(=O)Nc2ccc3nc(SCC(=O)NC4CC4)sc3c2)nnc1-c1ccccc1 | -1% | 3.5µM* | 10µM* | -12% | -2%[10 µM]
SMILES | HTT aggregate | HPGD block | ALDH1A1 block | LMNA splice mod | HTT ATP protect
COc1ccc(CN(C(=O)/C=C/c2ccco2)C2CCS(=O)(=O)C2)cc1 (configuration not stated) | 7%[9.22 µM] | x | 14µM* | x | 8%[10 µM]
CCOc1ccc2nc(SCC(=O)c3ccc(C)s3)sc2c1 | u | 14µM* | u | -1% | -8%[10 µM]
Cc1nn2c(C)c(C(=O)N3CCN(c4ccc(Cl)cc4)CC3)cnc2c1-c1ccc(F)cc1 | x | x | x | -4%[46 µM] | x
COC(=O)c1cn(C(=O)c2ccc(Br)o2)c2ccccc12 | 16% | -5% | 32µM* | -13% | 27%[10 µM]
CSC1=NC2(CCN(C(=O)NC3CCCCC3)CC2)N=C1c1ccc(C(C)(C)C)cc1 | x | x | x | 16%[46 µM] | x
CCN(CC(=O)NC(=O)NCc1ccco1)Cc1nc2ccccc2c(=O)[nH]1 | 7% | -24% | 10µM* | 18% | -12%
CCc1ccc(C(=O)COC(=O)c2cccs2)cc1 | -4% | u | u | 0% | 12%
CC(C(=O)N1CCCc2c1c(=O)oc1ccc(O)cc21)N1CCc2ccccc2C1 (configuration not stated) | -1% | x | u | -2% | -15%
COC(=O)/C(C)=C/CC12OC(C)(C)C3CC(C=C4C(=O)c5cc6c(c(CCC(C)(C)Cl)c5OC431)OC1(C)CCC(=C(C)C)C6C1)C2=O (configuration not stated) | x | u | u | x | -86%
COc1ccc(CCNC(=O)CC2SC(=NCc3ccccc3)NC2=O)cc1 (configuration not stated) | 4% | x | 32µM* | x | 2%
O=C(O)c1cc(N/N=C/c2ccc3c(c2)OCCO3)ccc1Cl | -19% | -8% | u | -8% | -2%[10 µM]
CC[n+]1c(/C=C/c2ccc(N(C)C)cc2)ccc2ccccc21 | u | -25% | u | u | x
O=C(N/N=C1\CC2CC=CC12)c1ccc(COc2ccccc2)cc1 (configuration not stated) | -9% | 22µM* | -4% | u | 3%[10 µM]
S=c1[nH]nc(-c2ccc(Br)o2)n1Cc1ccccc1 | 15% | 28µM* | 1.4µM* | u | -2%
CC(=O)c1ccccc1Oc1nc(CN2CCOCC2)nc2scc(-c3cccs3)c12 | 12% | -5% | 22µM* | 21% | -30%[0.074 µM]
COc1ccccc1NC(=O)C1C2C=CC(O2)C1C(=O)O (configuration not stated) | -11% | -11% | u | 8% | -28%[10 µM]
CCC(C)(C)C1CCC(=NNS(=O)(=O)c2ccc(C)c([N+](=O)[O-])c2)CC1 (configuration not stated) | 2% | -3% | 7.9µM* | -6% | -1%[10 µM]
Cc1cccc(CNC(=O)CN2C(=O)CCCc3ccccc32)c1 | x | x | x | -9%[46 µM] | x
CCOC(=O)c1sc(N)c(C(=O)Nc2ccc(C)cc2C)c1C | x | 4µM* | 10µM* | x | x
CCCCN1C(=O)c2ccc(C(=O)Nc3ccccc3N3CCOCC3)cc2C1=O | 21% | x | 0.89µM* | x | 6%
COc1ccc(-c2ccc(/C=N/N3C(=O)C4C5C=CC(C6CC56)C4C3=O)o2)c([N+](=O)[O-])c1 (configuration not stated) | -1% | 25µM* | 10µM* | -20% | 6%[10 µM]
C=CCn1c(SCC(=O)NCCCC)nc2scc(-c3ccco3)c2c1=O | -3% | -22% | 20µM* | -7% | -23%[10 µM]
